Experimental data from PubChem BioAssay AID1159580 (chemical genetic matrix, 2015).
“And” between values parts separate entries of the source, which are not always exact repeats. Equal values may be shown once. In all, about 5,500 compounds went through this assay and about 2,000 (36%) were called active. Inconclusive results (about 18%) are left out. No stated cut-off is given here; in the data, active means normalized growth mostly below about 0.91 (no sharp cut-off); inconclusive means no clear call, values can overlap the other calls; inactive means mostly above about 0.92. This is one part of the list.

Assay: chemical genetic growth profiling, strain panel (AID 1159580);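 further: tested at 20 µM; growth read once vehicle control cultures reached saturation at 30 °C; 1 = growth at the plate median or of vehicle wells; lower values mean less growth of the strain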
Conditions: growth OD
[1] = S. cerevisiae deletion strains, locus YBR229C, strain ROT2, active compounds read low
[2] = S. cerevisiae deletion strains, locus YDL101C, strain DUN1, active compounds read low
[3] = S. cerevisiae deletion strains, locus YDL134C, strain PPH21, active compounds read low
[4] = S. cerevisiae deletion strains, locus YDR150W, strain NUM1, active compounds read low
[5] = S. cerevisiae deletion strains, locus YEL061C, strain CIN8, active compounds read low
[6] = S. cerevisiae deletion strains, locus YHR030C, strain SLT2, active compounds read low
[7] = S. cerevisiae deletion strains, locus YJR043C, strain POL32, active compounds read low
[8] = S. cerevisiae deletion strains, locus YJR075W, strain HOC1, active compounds read low
[9] = S. cerevisiae deletion strains, locus YKL190W, strain CNB1, active compounds read low
[10] = S. cerevisiae deletion strains, locus YLR039C, strain RIC1, active compounds read low
[11] = S. cerevisiae deletion strains, locus YLR262C, strain YPT6, active compounds read low
[12] = S. cerevisiae deletion strains, locus YMR263W, strain SAP30, active compounds read low
[13] = S. cerevisiae deletion strains, locus YMR307W, strain GAS1, active compounds read low
[14] = S. cerevisiae deletion strains, locus YNL322C, strain KRE1, active compounds read low
[15] = S. cerevisiae deletion strains, locus YOL006C, strain TOP1, active compounds read low
[16] = S. cerevisiae deletion strains, locus YPL055C, strain LGE1, active compounds read low
[17] = S. cerevisiae strains, strain wild type, active compounds read low
[18] = S. cerevisiae deletion strains, locus YAL013W, strain DEP1, active compounds read low
[19] = S. cerevisiae deletion strains, locus YGR078C, strain PAC10, active compounds read low
[20] = S. cerevisiae deletion strains, locus YHR087W, strain rtc3, active compounds read low
[21] = S. cerevisiae deletion strains, locus YJL187C, strain SWE1, active compounds read low
[22] = S. cerevisiae deletion strains, locus YLR058C, strain SHM2 (second series), active compounds read low
[23] = S. cerevisiae deletion strains, locus YLR085C, strain ARP6, active compounds read low
[24] = S. cerevisiae deletion strains, locus YML094W, strain GIM5, active compounds read low
[25] = S. cerevisiae deletion strains, locus YMR219W, strain ESC1, active compounds read low
[26] = S. cerevisiae deletion strains, locus YNL153C, strain GIM3, active compounds read low
[27] = S. cerevisiae deletion strains, locus YNL298W, strain CLA4 (second series), active compounds read low
[28] = S. cerevisiae deletion strains, locus YNR030W, strain Alg12, active compounds read low
[29] = S. cerevisiae deletion strains, locus YPL241C, strain CIN2, active compounds read low
[30] = S. cerevisiae deletion strains, locus YPR135W, strain CTF4, active compounds read low

Measured: normalized growth

CCCCC1(COC(=O)CCC(=O)O)C(=O)N(c2ccccc2)N(c2ccccc2)C1=O
inactive: S. cerevisiae deletion strains, locus YBR021W, strain FUR4, active compounds read low 1 | [1] 1 | S. cerevisiae deletion strains, locus YCL029C, strain bik1, active compounds read low 1.02 | S. cerevisiae deletion strains, locus YDL035C, strain GPR1, active compounds read low 1.01 | S. cerevisiae deletion strains, locus YDL074C, strain BRE1, active compounds read low 0.993 | [2] 1 | [3] 1.01 | S. cerevisiae deletion strains, locus YDL185W, strain tfp1, active compounds read low 1.01 | S. cerevisiae deletion strains, locus YDL192W, strain arf1, active compounds read low 1.01 | S. cerevisiae deletion strains, locus YDR101C, strain arx1, active compounds read low 1.01 | [4] 0.992 | S. cerevisiae deletion strains, locus YDR162C, strain NBP2, active compounds read low 0.995 | S. cerevisiae deletion strains, locus YDR318W, strain mcm21, active compounds read low 1 | S. cerevisiae deletion strains, locus YDR388W, active compounds read low 1.01 | S. cerevisiae deletion strains, locus YDR502C, strain sam2, active compounds read low 1.01 | [5] 1 | S. cerevisiae deletion strains, locus YER110C, active compounds read low 1.02 | S. cerevisiae deletion strains, locus YER155C, strain BEM2, active compounds read low 1 | S. cerevisiae deletion strains, locus YER167W, strain BCK2, active compounds read low 1 | S. cerevisiae deletion strains, locus YGL078C, strain dbp3, active compounds read low 0.996 | S. cerevisiae deletion strains, locus YGL086W, strain mad1, active compounds read low 1 | S. cerevisiae deletion strains, locus YGL248W, strain PDE1, active compounds read low 1.01 | S. cerevisiae deletion strains, locus YGR135W, strain pre9, active compounds read low 1.02 | S. cerevisiae deletion strains, locus YGR252W, strain gcn5, active compounds read low 1.06 | [6] 1 and 1.05 | S. cerevisiae deletion strains, locus YHR079C, strain IRE1 (second series), active compounds read low 1.01 | S. cerevisiae deletion strains, locus YHR079C, strain IRE1, active compounds read low 1.04 | S. cerevisiae deletion strains, locus YHR094C, strain hxt1, active compounds read low 1.01 | S. cerevisiae deletion strains, locus YHR129C, strain ARP1, active compounds read low 1 | S. cerevisiae deletion strains, locus YHR200W, strain rpn10, active compounds read low 1.01 | S. cerevisiae deletion strains, locus YIL066C, strain RNR3, active compounds read low 1.01 | S. cerevisiae deletion strains, locus YIL073C, strain SPO22, active compounds read low 1.09 | S. cerevisiae deletion strains, locus YIL125W, strain kgd1, active compounds read low 0.991 | S. cerevisiae deletion strains, locus YIR030C, strain dcg1, active compounds read low 1.01 | S. cerevisiae deletion strains, locus YJL095W, strain BCK1, active compounds read low 1.01 and 1.05 | S. cerevisiae deletion strains, locus YJL134W, strain LCB3, active compounds read low 0.996 | S. cerevisiae deletion strains, locus YJL168C, strain set2, active compounds read low 1 | S. cerevisiae deletion strains, locus YJL187C, strain SWE1 (second series), active compounds read low 1.01 | [7] 0.989 | S. cerevisiae deletion strains, locus YJR066W, strain TOR1, active compounds read low 0.967 | [8] 1.01 | S. cerevisiae deletion strains, locus YKL009W, strain mrt4, active compounds read low 1.03 | S. cerevisiae deletion strains, locus YKL068W, active compounds read low 1 | S. cerevisiae deletion strains, locus YKL085W, strain MDH1 (second series), active compounds read low 0.972 | S. cerevisiae deletion strains, locus YKL085W, strain MDH1, active compounds read low 0.972 | [9] 0.993 | S. cerevisiae deletion strains, locus YKR001C, strain vps1, active compounds read low 1.01 | [10] 0.912 | S. cerevisiae deletion strains, locus YLR058C, strain SHM2, active compounds read low 1 | S. cerevisiae deletion strains, locus YLR102C, strain apc9, active compounds read low 1 | S. cerevisiae deletion strains, locus YLR113W, strain HOG1, active compounds read low 0.952 | [11] 0.913 | S. cerevisiae deletion strains, locus YLR268W, strain sec22, active compounds read low 1.02 | S. cerevisiae deletion strains, locus YLR330W, strain CHS5, active compounds read low 0.993 | S. cerevisiae deletion strains, locus YLR342W, strain FKS1 (second series), active compounds read low 0.993 | S. cerevisiae deletion strains, locus YLR371W, strain rom2, active compounds read low 1.01 | S. cerevisiae deletion strains, locus YLR418C, strain cdc73, active compounds read low 1.03 | S. cerevisiae deletion strains, locus YML016C, strain PPZ1, active compounds read low 1 | S. cerevisiae deletion strains, locus YML032C, strain rad52, active compounds read low 1 | S. cerevisiae deletion strains, locus YML124C, strain tub3, active compounds read low 1.01 | S. cerevisiae deletion strains, locus YMR078C, strain ctf18, active compounds read low 1 | S. cerevisiae deletion strains, locus YMR223W, strain ubp8, active compounds read low 1.01 | [12] 0.998 | [13] 1.05 | S. cerevisiae deletion strains, locus YNL067W, strain RPL9B, active compounds read low 0.998 | S. cerevisiae deletion strains, locus YNL128W, strain TEP1, active compounds read low 1.02 | S. cerevisiae deletion strains, locus YNL183C, strain NPR1, active compounds read low 0.945 | S. cerevisiae deletion strains, locus YNL233W, strain BNI4, active compounds read low 1 | S. cerevisiae deletion strains, locus YNL250W, strain rad50, active compounds read low 1 | S. cerevisiae deletion strains, locus YNL271C, strain bni1, active compounds read low 1.01 | S. cerevisiae deletion strains, locus YNL298W, strain CLA4, active compounds read low 1.01 | S. cerevisiae deletion strains, locus YNL307C, strain MCK1, active compounds read low 1.02 | [14] 0.997 | S. cerevisiae deletion strains, locus YNR052C, strain pop2, active compounds read low 1.01 | [15] 0.991 | S. cerevisiae deletion strains, locus YOL012C, strain htz1 1.51 | S. cerevisiae deletion strains, locus YOL147C, strain pex11, active compounds read low 1.01 | S. cerevisiae deletion strains, locus YOR061W, strain CKA2, active compounds read low 1 | S. cerevisiae deletion strains, locus YOR069W, strain VPS5, active compounds read low 1 | S. cerevisiae deletion strains, locus YOR136W, strain idh2, active compounds read low 1.02 | S. cerevisiae deletion strains, locus YOR144C, strain elg1, active compounds read low 1.01 | S. cerevisiae deletion strains, locus YOR184W, strain ser1, active compounds read low 1.02 | S. cerevisiae deletion strains, locus YOR231W, strain MKK1, active compounds read low 1.02 | S. cerevisiae deletion strains, locus YOR316C, strain cot1, active compounds read low 1.02 | [16] 0.989 | S. cerevisiae deletion strains, locus YPL256C, strain CLN2, active compounds read low 1.02 | S. cerevisiae deletion strains, locus YPR119W, strain clb2, active compounds read low 1.01 | S. cerevisiae deletion strains, locus YPR141C, strain kar3, active compounds read low 1 | S. cerevisiae deletion strains, locus YPR163C, strain tif3, active compounds read low 1.02 | S. cerevisiae deletion strains, locus YPR167C, strain met16, active compounds read low 1.01 | S. cerevisiae deletion strains, strain wtn01, active compounds read low 1.02 | [17] 0.995

COC(=O)c1ccc(-c2ccc(Cl)cc2)s1
active: [18] 0.898 | [1] 0.901 | S. cerevisiae deletion strains, locus YCL061C, strain MRC1, active compounds read low 0.858 | [5] 0.87 | [19] 0.914 | [6] 0.587 | [20] 0.909 | [8] 0.88 | [9] 0.913 | [10] 0.497 | [22] 0.907 | [23] 0.577 | [11] 0.435 | [25] 0.908 | [13] 0.629 | [26] 0.872 | [27] 0.79 | [14] 0.92 | [28] 0.869 | [15] 0.637 | [29] 0.83 | [30] 0.597
inactive: [2] 0.906 | [4] 0.893 | [21] 0.961 | [7] 0.927 | [24] 0.871 | [12] 0.893 | [16] 1.08 | [17] 0.928

CCSc1sc(C(=O)OC)c(-c2ccc(Cl)cc2)c1C#N
inactive: [18] 1.01 | [1] 0.985 | [2] 1.02 | [3] 0.964 | [4] 1.06 | [5] 0.917 | [19] 0.995 | S. cerevisiae deletion strains, locus YGR229C, strain SMI1, active compounds read low 0.989 | [6] 0.989 | [20] 1 | [21] 0.983 | [7] 1.05 | [8] 0.968 | [9] 0.99 | [10] 1.01 | [22] 0.986 | [23] 0.817 | [11] 0.999 | [24] 0.946 | [25] 0.992 | [12] 1.07 | [13] 0.972 | [26] 0.994 | [27] 0.94 | [14] 0.99 | [28] 0.954 | [16] 1.08 | [29] 0.96 | [30] 1.01
